IL1B secr inh: inhibitors of inflammasome signaling (IL-1 beta secretion) | activity change, % at 57.5 µM | THP-1 LPS/ATP IL-1B secretion, AlphaLISA, 16 h; hits give low values | hit rate 4.7% among 360,000 | AID 743279; in the data active means activity change below about -50%; inconclusive means mostly about -30% to -49%
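THP-1 cells pretreated 1 hr with compounds (up to 57.5 uM final), then stimulated with LPS (250 ng/mL final) plus ATP (1.25 mM final); secreted IL-1B measured by AlphaLISA after 16 hr, decreased signal indicating inhibition.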
uPA surface inh: blocks generation of uPA at the cell surface. cell surface uPA generation assay, qHTS. Potency, µM (top dose mostly 38.3 µM), for the others: at the highest dose activity change, negative = inhibition, hits mostly inhibitors. hit rate 0.31% among 330,000. AID 540303; active means well fitted inhibition curve with a large enough effect; inconclusive means small, poorly fitted or top-dose-only effect; inactive means no such curve, though single readings can be large or run the other way; tested in mouse RAW 264.7 cells; further: potency means the concentration at half of the fitted maximal effect; nearly all actives have a fitted effect of over 55% in size
HT1080-NT tox: kills 2HG-producing HT-1080-NT fibrosarcoma cells; HT-1080-NT fibrosarcoma viability, CellTiter-Glo ATP luminescence, 48 h; Potency, µM (top dose mostly 46.1 µM), without a hit: top-dose activity, negative = less viability, actives largely listed as cytotoxic; hit rate 1.6% among 360,000; AID 686970;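 further: NT is the 2HG producing partner of a matched IDH1 knockdown line; potency means the concentration at half of the fitted maximal effect; 0% = DMSO-treated cells and -100% = media-only wells without cells; nearly all actives have a fitted effect of over 55% in size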
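Viability of the 2HG-overproducing fibrosarcoma line after 48 hours of compound exposure at 37 degrees C was determined by luminescence with CellTiter-Glo, and concentration-effect curves were then fitted and categorized.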
DT40 TDP1 CPT: growth inhibition of DT40 Tdp1-/-;hTDP1 cells with camptothecin (screen for TDP1 inhibitors); chicken DT40 Tdp1-/-;hTDP1 cells + 20 nM CPT, ATP luminescence, 48 h; Potency, µM (top dose mostly 46.2 µM), without a hit: top-dose activity change, negative = growth inhibition, actives largely listed as inhibitors; hit rate 12% among 420,000; further: potency means the concentration at half of the fitted maximal effect; nearly all actives have a fitted effect of over 55% in size
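Chicken DT40 Tdp1-/- cells complemented with human TDP1, 400 cells/well, exposed to compounds plus 20 nM camptothecin for at least 48 h at 37 C; viability read as ATP content by CellTiter-Glo luminescence.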
HT1080 IDH1KD tx: kills HT-1080 cells with IDH1 knockdown; Potency, µM (doses to about 46.1 µM), for the others: at the top dose activity, negative = toxicity, actives largely listed as cytotoxic; hit rate 2% among 360,000; HT-1080 IDH1 knockdown viability, ATP luminescence, 48 h;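 further: potency means the concentration at half of the fitted maximal effect; 0% = DMSO wells and -100% = cell-free medium wells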
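Viability of IDH1-knockdown HT-1080 fibrosarcoma cells was assessed by CellTiter-Glo after 48 h at 37 °C with titrated compound; concentration-effect curves were classified by fit quality and response size.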
DT40 TDP1 no CPT: qHTS for Inhibitors of human tyrosyl-DNA phosphodiesterase 1 (TDP1): qHTS in cells in absence of CPT | hit rate 15% among 420,000 | AID 686978, 2013 | DT40 Tdp1-/- hTDP1 cells, no CPT, ATP luminescence, 48 h | Potency, µM (titrated, usually from 46.2 µM), without a hit: at the top dose activity change, negative = growth inhibition, usual class: inhibitors; further: potency means the concentration at half of the fitted maximal effect; nearly all actives have a fitted effect of over 55% in size
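No-CPT arm: Tdp1-/-;hTDP1 DT40 cells (400/well) plus compounds, incubated ≥48 hr at 37 °C. Readout CellTiter-Glo luminescence.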
Starred values were filed as active, the others as inactive; ? = inconclusive; · = no result shown; ! = not confirmed by another sample. Hits are enriched below; roughly 19% of the tested compounds scored in any of these assays. Unless noted, the call rests on the fitted dose curve; in most records, active means well fitted curve in the direction sought with a large enough effect; inconclusive means small, poorly fitted or top-dose-only effect, or another doubt; inactive means no such curve, though single readings can be large; an effect the other way counts as inactive or inconclusive. Unless noted, on the % scale 0 is the no-effect control and ±100 the full control effect.

SMILES	IL1B secr inh	uPA surface inh	HT1080-NT tox	DT40 TDP1 CPT	HT1080 IDH1KD tx	DT40 TDP1 no CPT
COc1cccc(-c2ccnc(-n3ncc(C(=O)N(C)CCc4ccccn4)c3C)n2)c1	·	·	·	17.0%	·	-22.6%
Cc1ccc2c(c1)N(C(=O)N1CCC(C(=O)NCCC3=CCCCC3)CC1)CC(C)O2 (configuration not stated)	·	·	·	?	·	18.4µM*
CC(C)NC(=O)N(C)C[C@H]1Oc2c(NC(=O)Cc3ccccc3)cccc2C(=O)N([C@H](C)CO)C[C@@H]1C	19.4	7.3%	-1.9%	-12.9%	-1.5%	-6.8%
O=C(NCCc1ccc(O)cc1)c1[nH]c(C(F)(F)F)nc1-c1ccccc1	13.5	·	1.1%	?	11.2%	-12.2%
COc1ccc(OC)c(NC(=O)CSc2ncnc3c2cnn3-c2ccccc2Cl)c1	-79.4*	-15.3%	-21.7%	2.06µM*	-23.9%	1.3µM*
CCOC(=O)c1c(C)n(C)c2ccc(OCC(N)=O)cc12	-13.6	-9.3%	16.4%	-18.1%	4.5%	?
Cc1sc2ncnc(Sc3nnnn3-c3ccccc3)c2c1C	-101.1*	?	10µM*	5.8µM*	7.08µM*	7.08µM*
CCn1cc(/C=C/C(=O)Nc2c(C)nn(Cc3ccccc3)c2C)cn1	7.8	-0.1%	11.0%	?	6.7%	9.2µM*
COc1ccc(-n2c(=O)[nH]c3cc(C(=O)NCCc4ccccc4)ccc3c2=O)cc1OC	34.2	-0.3%	3.7%	?	-1.6%	18.4µM*!
CCN(CC)c1ccc2cc(-c3nc(-c4ccc(Cl)cc4Cl)cs3)c(=O)oc2c1	·	·	·	1.7%	·	1.4%
COc1ccc(-n2cc(CN3CCCC3)c(-c3cccc(F)c3)n2)cc1	-76.8*	-12.1%	-7.9%	?	-17.6%	20.6µM*
CC(C)CNC(=O)COc1ccc(Sc2ccc(OCC(=O)NCC(C)C)cc2)cc1	0.0	8.3%	-1.5%	?	-18.6%	1.64µM*
CCS(=O)(=O)N1CCC(C(=O)NCCC2=CCCCC2)CC1	-7.3	-0.4%	14.1%	-9.4%	3.1%	5.0%
COc1ccc(CN2CC(=O)N(c3cc(Cl)ccc3C)C2=S)cc1OC	-22.5	-6.0%	7.5%	?	-0.2%	?
CCOC(=O)N1CCN(Cc2ccc3ccccc3c2)CC1	6.7	24.5%	0.1%	-12.6%	1.9%	?
COc1ccc(OC)c(C2CC(=O)c3c([nH]c(C(=O)OC4CCC(C)CC4)c3C)C2)c1 (configuration not stated)	·	·	·	14.6µM*	·	8.2µM*
COc1ccccc1Nc1nc2ccc(C)cc2n2cnnc12	-12.3	-8.9%	-2.1%	?	4.6%	18.4µM*
CC(C)C[C@@H]1O[C@H](CCc2ccccc2)Cc2[nH][nH]c(=O)c21	10.5	·	-2.1%	?	-11.2%	?
Cc1ccc(C(=O)N/C(=C/c2ccc(-c3cc(C(F)(F)F)ccc3Cl)o2)C(=O)NCc2cccnc2)cc1	?	-2.8%	-17.0%	?	-21.3%	23.1µM*
O=C(c1cc[n+]([O-])cc1)N1CCCC(N2CCN(c3cccc(C(F)(F)F)c3)CC2)C1 (configuration not stated)	0.0	-23.9%	-12.2%	10.3µM*	-8.3%	?
COc1cccc(SCc2noc(C(=O)NCCN(C)C)c2C(=O)NCCN(C)C)c1	-26.2	-7.7%	-12.8%	-16.3%	-17.1%	-18.1%
O=C(Cn1ncc2c(=O)oc3ccccc3c21)Nc1cc(F)ccc1F	·	·	·	-0.1%	·	-15.4%
CCN(CC)CCSc1nnc2c3ccccc3n(CCc3ccccc3)c2n1	?	?	-21.1%	?	-18.4%	?
Cc1ccc2[nH]c(=O)c(CN(Cc3ccc4c(c3)OCO4)Cc3nnnn3C3CCCC3)cc2c1	-55.8*	-9.8%	-2.0%	?	-1.5%	?
CCN(CC(=O)Nc1ccccc1OC)CC(=O)Nc1c(Cl)ccc(C)c1Cl	13.5	3.6%	-1.4%	?	5.5%	14.6µM*
SMILES	IL1B secr inh	uPA surface inh	HT1080-NT tox	DT40 TDP1 CPT	HT1080 IDH1KD tx	DT40 TDP1 no CPT
CS(=O)(=O)N1CCN(c2ccccc2NC(=O)c2cc3ccccc3o2)CC1	-11.3	5.2%	-24.9%	-29.1%	-10.2%	14.6µM*
COc1ccc(N2CCN(C(=O)c3ccc(C)c(NC(=O)c4ccco4)c3)CC2)cc1	-11.6	7.2%	-0.3%	?	-7.9%	?
COc1ccc(C2c3cc(OC)c(OC)cc3CCN2C(=O)c2cccc([N+](=O)[O-])c2)cc1OC (configuration not stated)	-15.3	-1.5%	-9.4%	-23.5%	-5.3%	?
CCOC(=O)[C@]12CCC=C1N(Cc1cccc3ccccc13)C(=O)[C@H](CC(=O)NCC1CCCCC1)C2	0.0	·	?	23.1µM*	?	20.6µM*
Fc1ccc(Br)cc1C1C=C(c2ccc(Br)cc2)Nc2nnnn21 (configuration not stated)	·	·	·	?	·	23.1µM*
CC(C)C[C@H](CO)N(Cc1ccccc1)S(=O)(=O)N(Cc1ccccc1)[C@@H](CO)CC(C)C	-87.1*	?	?	16.4µM*	?	11.6µM*!
CCn1nc(C)c(NC(=O)/C=C/c2cnn(C)c2C)c1C	-1.1	·	4.2%	-0.5%	-3.5%	7.0%
O=C(C1CCC1)N1CCC(c2nc3c(nnn3Cc3c(F)cccc3Cl)c(=O)[nH]2)CC1	?	0.7%	-12.3%	-26.0%	?	?
CC(=O)OCC(=O)[C@]1(O)C(OC(C)=O)CC2C3CCC4=CC(=O)C=C[C@@]4(C)[C@]3(F)C(O)C[C@]21C (some centres not stated)	·	·	·	-3.7%	·	-8.3%
CCC(Oc1ccccc1)C(=O)Nc1ncc([N+](=O)[O-])s1 (configuration not stated)	3.0	-3.2%	-11.0%	?	-4.7%	?
C[C@H](CO)N1C[C@H](C)[C@@H](CN(C)C(=O)Nc2ccc3c(c2)OCO3)Oc2c(NC(=O)C3CCCCC3)cccc2C1=O	-3.9	6.1%	-1.0%	-7.5%	1.2%	-10.4%
FC(F)(F)c1nc2ccccc2c2nc3ccccc3n12	30.8	4.2%	-13.8%	0.6%	-12.7%	-6.7%
O=C(CCn1nnc2ccccc21)OCC(=O)c1ccc(F)cc1	-2.7	2.2%	21.6%	1.8%	?	-14.0%

Source: PubChem
